Assay results as given in PubChem BioAssay AID1159580 (chemical genetic matrix, 2015).
In all, about 5,500 compounds went through this assay and about 2,000 (36%) were called active. Not shown: some 18% with an inconclusive outcome. No stated cut-off is given here; in the data, active means normalized growth mostly below about 0.91 (no sharp cut-off); inconclusive means no clear call, values can overlap the other calls; inactive means mostly above about 0.92. Some of the results follow.

Experiment: chemical genetic growth profiling, strain panel (AID 1159580);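 further: tested at 20 µM; growth read once vehicle control cultures reached saturation at 30 °C; 1 = growth at the plate median or of vehicle wells; lower values mean less growth of the strain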
Conditions: S. cerevisiae deletion strains, growth OD

Measured: normalized growth

CN(C)c1ccc(/C=C/c2ccc3ccccc3[n+]2C)cc1
active: locus YHR030C, strain SLT2, hits give low values 0.532 | locus YHR079C, strain IRE1, hits give low values 0.49 | locus YLR113W, strain HOG1, hits give low values 0.677 | locus YNL020C, strain ARK1, hits give low values 0.61 | locus YNL307C, strain MCK1 (second series), hits give low values 0.589 | locus YOR231W, strain MKK1, hits give low values 0.548 | locus YPL256C, strain CLN2, hits give low values 0.626
inactive: locus YAR019C, strain CDC15, hits give low values 0.966 | locus YBL105C, strain PKC1, hits give low values 0.961 | locus YBR135W, strain CKS1, hits give low values 0.974 | locus YBR136W, strain MEC1, hits give low values 0.956 | locus YBR160W, strain CDC28, hits give low values 0.959 | locus YDL017W, strain CDC7, hits give low values 0.969 | locus YDL028C, strain MPS1, hits give low values 0.976 | locus YDL101C, strain DUN1, hits give low values 0.988 | locus YDL108W, strain KIN28, hits give low values 0.965 | locus YDL132W, strain cdc53, hits give low values 0.975 | locus YDL214C, strain PRR2, hits give low values 0.817 | locus YDR052C, strain DBF4, hits give low values 0.954 | locus YDR054C, strain cdc34, hits give low values 0.965 | locus YDR226W, strain ADK1, hits give low values 0.961 | locus YDR477W, strain SNF1, hits give low values 0.83 | locus YER123W, strain YCK3, hits give low values 0.799 | locus YER133W, strain GLC7, hits give low values 0.801 | locus YFL009W, strain cdc4, hits give low values 0.976 | locus YFL029C, strain CAK1, hits give low values 0.978 | locus YFR003C, strain YPI1, hits give low values 0.959 | locus YFR019W, strain FAB1, hits give low values 0.87 | locus YFR028C, strain CDC14, hits give low values 0.967 | locus YGR040W, strain KSS1, hits give low values 0.798 | locus YGR052W, strain FMP48, hits give low values 0.745 | locus YGR092W, strain DBF2, hits give low values 0.775 | locus YHR082C, strain KSP1, hits give low values 0.806 | locus YHR205W, strain SCH9, hits give low values 0.64 | locus YIL147C, strain SLN1, hits give low values 0.959 | locus YJL095W, strain BCK1, hits give low values 0.666 | locus YJL128C, strain PBS2, hits give low values 0.943 | locus YJL157C, strain FAR1, hits give low values 0.733 | locus YJR016C, strain ILV3, hits give low values 0.983 | locus YJR066W, strain TOR1 (second series), hits give low values 0.928 | locus YJR066W, strain TOR1, hits give low values 0.607 | locus YKL048C, strain ELM1, hits give low values 0.899 | locus YKL067W, strain YNK1, hits give low values 0.798 | locus YKL101W, strain HSL1, hits give low values 0.815 | locus YKL193C, strain SDS22, hits give low values 0.982 | locus YKL203C, strain TOR2, hits give low values 0.823 | locus YLR133W, strain CKI1, hits give low values 0.816 | locus YLR403W, strain SFP1, hits give low values 0.672 | locus YML070W, strain DAK1, hits give low values 0.811 | locus YMR001C, strain CDC5, hits give low values 0.978 | locus YMR205C, strain PFK2 (second series), hits give low values 0.887 | locus YMR277W, strain FCP1, hits give low values 0.976 | locus YNL006W, strain LST8, hits give low values 0.979 | locus YNL161W, strain CBK1, hits give low values 0.977 | locus YNL183C, strain NPR1, hits give low values 0.782 | locus YNL207W, strain RIO2, hits give low values 0.962 | locus YNL222W, strain SSU72, hits give low values 0.968 | locus YOL078W, strain AVO1, hits give low values 0.984 | locus YOL136C, strain PFK27, hits give low values 0.786 | locus YOR061W, strain CKA2, hits give low values 0.69 | locus YOR119C, strain RIO1, hits give low values 0.833 | locus YOR329C, strain SCD5, hits give low values 0.965 | locus YPL031C, strain PHO85, hits give low values 0.807 | locus YPL153C, strain RAD53, hits give low values 0.833 | locus YPL204W, strain HRR25, hits give low values 0.726 | locus YPL209C, strain IPL1, hits give low values 0.966 | locus YPR025C, strain CCL1, hits give low values 0.969 | locus YPR106W, strain ISR1, hits give low values 0.977 | locus YPR111W, strain DBF20, hits give low values 0.96 | strain NNK1, hits give low values 0.97 | strain TSCII, hits give low values 0.966
